Bioassay records (PubChem)
D1 antagonist = antagonists of human D1 dopamine receptor; HEK293 TREx D1 cells, calcium flux, dopamine EC80; active compounds read low; actives 3.2% (n = 360,000); AID 504652; activity change, negative = inhibition, % at 10 µM; in the data active = activity change below about -30%; also: % is scaled to controls: 0 for no effect and ±100 for the full control effect
Target sequence (P21728 whole entry, looked up): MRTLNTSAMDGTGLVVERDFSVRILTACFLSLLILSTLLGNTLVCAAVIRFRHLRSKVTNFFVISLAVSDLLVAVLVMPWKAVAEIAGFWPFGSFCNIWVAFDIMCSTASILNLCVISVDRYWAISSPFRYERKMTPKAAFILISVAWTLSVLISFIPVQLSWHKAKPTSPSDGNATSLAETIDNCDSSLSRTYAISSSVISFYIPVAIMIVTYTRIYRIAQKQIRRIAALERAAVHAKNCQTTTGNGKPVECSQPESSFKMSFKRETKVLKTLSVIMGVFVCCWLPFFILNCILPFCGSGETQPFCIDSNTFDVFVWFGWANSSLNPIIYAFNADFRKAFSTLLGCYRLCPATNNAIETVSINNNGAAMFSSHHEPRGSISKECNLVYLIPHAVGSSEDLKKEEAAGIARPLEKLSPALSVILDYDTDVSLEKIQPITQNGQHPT
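Using tetracycline-induced force-coupled D1 Hek293 cells and a calcium dye, signals were followed for 180 s after compound, then for 180 s after EC80 dopamine, to detect inhibitors.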
TRHR agonist = TRH receptor (human) agonism. TRHR cells, calcium flux fluo-8, FDSS agonist mode. activation, % at 2 µM. actives 0.18% (n = 360,000). AID 493084; also: 0% is about no effect
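TRHR-expressing cells, plated overnight in medium with 10% serum, were loaded with fluo-8 calcium dye at room temperature. After a 10 s baseline, library compound was pin-added and calcium release was recorded kinetically (ex 480/em 530) as agonist response.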
D1 agonist = human D1 receptor agonism; P21728; HEK293 T-REx D1 cells, calcium flux, agonist mode; activation, % at 2 µM; actives 1% (n = 360,000); AID 504660; also: 0% is about no effect
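Agonism was scored from calcium flux recorded over 180 s (1 read/s) after pintool compound addition, following a 10-cycle baseline. Cells were inducible force-coupled HEK293 TREx D1, plated overnight at 30 C and loaded with no-wash calcium dye.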
D1 potentiator = human D1 dopamine receptor positive modulation; HEK293 TREx D1 cells, calcium flux, dopamine EC20 potentiation; potentiation, % at 10 µM; actives 0.036% (n = 360,000); AID 504651; in the data active = potentiation above about 30%; also: 0% is about no effect
TRHR enhancer = allosterically enhances the human TRH receptor; enhancement, % at 2 µM; AID 493056; P34981; actives 0.66% (n = 360,000); TRHR cells, fluo-8 calcium fluorescence, EC20 TRH enhancement; in the data active = enhancement above about 30%; also: 0% is about no effect
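Enhancer read-out: after compound pinning and an initial kinetic agonist-mode read, an EC20 of TRH (10 nM final) was injected and fluo-8 calcium signal (Ex 480/Em 530) followed at 1 s/cycle for 100 cycles in TRHR-expressing cells.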
The depositor's hits bear a star. Hits are enriched below; roughly 4.7% of the tested compounds scored in any of these assays. Rule as the data show it, unless noted: active = activation above about 30%; inactive = the rest.

What do the screens show for `Cc1ccc(CNCCc2ccccc2F)cc1`?
D1 antagonist: -9; TRHR agonist: 1; D1 agonist: 8; D1 potentiator: -4; TRHR enhancer: 7

Results for OC(COCc1ccc(Cl)cc1)CN1CC=C(c2ccccc2)CC1 (stereo not drawn) ?
D1 antagonist: -8; TRHR agonist: -1; D1 agonist: 29; D1 potentiator: -6; TRHR enhancer: 10

Results for COc1ccc(Cn2c(O)c(C=NCCN3CCOCC3)c(=O)[nH]c2=O)cc1 ?
D1 antagonist: -37*; TRHR agonist: 0; D1 agonist: 1; D1 potentiator: -4; TRHR enhancer: -1

How did COc1ccc(-c2nc(CN3C(=O)CN=C(c4ccccc4Cl)c4cc(Cl)ccc43)c(C)o2)cc1OC do in these assays?
D1 antagonist: 10; TRHR agonist: 0; D1 agonist: 1; D1 potentiator: 1; TRHR enhancer: -10

How did CN1CCN(c2cc([N+](=O)[O-])ccc2Cl)CC1 do in these assays?
D1 antagonist: -51*; TRHR agonist: 0; D1 agonist: 1; D1 potentiator: -6; TRHR enhancer: 0

What do the screens show for `COc1cc(C(=O)OC2C[C@H]3CC[C@@H](C2)N3)ccc1O` (stereo partly drawn)?
D1 antagonist: 1; TRHR agonist: -1; D1 agonist: 2; D1 potentiator: -3; TRHR enhancer: 0

Results for COc1ccc2c(c1OC)CN1CCc3cc4c(cc3[C@H]1C2)OCO4 ?
D1 antagonist: -80*; TRHR agonist: 0; D1 agonist: 1; D1 potentiator: -13; TRHR enhancer: 11

How did C=CCN1C(=O)/C(=C/c2ccc(N3CCOCC3)o2)C(=O)NC1=S do in these assays?
D1 antagonist: -1; TRHR agonist: -1; D1 agonist: 119*; D1 potentiator: -2; TRHR enhancer: -4

How did CCC(=NCCOc1ccc(Cl)cc1)c1c(O)n(C)c(=O)n(C)c1=O do in these assays?
D1 antagonist: -42*; TRHR agonist: 1; D1 agonist: 8; D1 potentiator: -9; TRHR enhancer: -2

What do the screens show for `O=c1[nH]c(O)c(/C=C2/C=CC(c3cc(Cl)ccc3Cl)=N2)c(=O)[nH]1`?
D1 antagonist: -7; TRHR agonist: 26; D1 agonist: 73*; D1 potentiator: 6; TRHR enhancer: -16

What do the screens show for `CCN(CC)CCSc1nc2ccccc2c(=O)n1-c1ccc(Cl)cc1`?
D1 antagonist: -19; TRHR agonist: 0; D1 agonist: 2; D1 potentiator: -4; TRHR enhancer: 0

Results for CN1C[C@H](CNC(=O)OCc2ccccc2)C[C@@H]2c3cccc4c3c(cn4C)C[C@H]21 ?
D1 antagonist: -87*; TRHR agonist: 11; D1 agonist: 37*; D1 potentiator: -4; TRHR enhancer: 7

Results for Cc1ccc(Cn2cccc(C(=O)Nc3ccc(C)c(Cl)c3)c2=O)cc1 ?
TRHR agonist: 0; D1 agonist: 8; D1 potentiator: 3; TRHR enhancer: -4

How did COc1ccc(OC)c(NC(=O)Cn2cc(C(=O)c3ccccc3F)c3ccccc32)c1 do in these assays?
D1 antagonist: -33*; TRHR agonist: 0; D1 agonist: 3; D1 potentiator: -4; TRHR enhancer: 3

How did Cc1cccc(NP(=O)(Oc2ccccc2F)Oc2ccccc2F)c1 do in these assays?
D1 antagonist: 7; TRHR agonist: 0; D1 agonist: 8; D1 potentiator: 1; TRHR enhancer: 2

What do the screens show for `COc1ccc(F)cc1C(=O)C1CCCN(Cc2ccc(O)cc2)C1` (stereo not drawn)?
D1 antagonist: -2; TRHR agonist: 1; D1 agonist: 4; D1 potentiator: 4; TRHR enhancer: 1

How did Brc1ccc2c(c1)C(OC1CN3CCC1CC3)c1ccccc1CS2 (stereo not drawn) do in these assays?
D1 antagonist: -36*; TRHR agonist: 0; D1 agonist: 28; D1 potentiator: -9; TRHR enhancer: 1

Results for CN(C)C1(CNC(=O)c2ccc(NS(=O)(=O)c3ccc(Cl)c(Cl)c3)cc2)CCCCC1 ?
D1 antagonist: 22; TRHR agonist: 0; D1 agonist: 2; D1 potentiator: -6; TRHR enhancer: -4

Results for CCOc1ccc2nc(NC(=O)c3cccn(Cc4ccc(Cl)cc4)c3=O)sc2c1 ?
D1 antagonist: -13; TRHR agonist: 1; D1 agonist: 1; D1 potentiator: -4; TRHR enhancer: 0

How did CC/C(CC(c1ccccc1)c1c(O)c2ccccc2oc1=O)=N\NC(N)=S (stereo not drawn) do in these assays?
D1 antagonist: -32*; TRHR agonist: 0; D1 agonist: 4; D1 potentiator: -12; TRHR enhancer: 9

How did c1cncc(C2CCCCN2Cc2ccc3c(c2)OCO3)c1 (stereo not drawn) do in these assays?
D1 antagonist: -38*; TRHR agonist: 0; D1 agonist: 1; D1 potentiator: -2; TRHR enhancer: -1

What do the screens show for `O=C(COc1ccc(Br)cc1)Nc1ccc(Cl)cc1C(=O)c1ccccc1`?
D1 antagonist: 3; TRHR agonist: -1; D1 agonist: 3; D1 potentiator: 1; TRHR enhancer: 0

What do the screens show for `COCCNCCOc1ccc(C(C)(C)c2ccccc2)cc1`?
D1 antagonist: 9; TRHR agonist: 2; D1 agonist: 38*; D1 potentiator: 3; TRHR enhancer: 0

What do the screens show for `O=C1CC(c2ccccc2Br)c2c(c3ccccc3oc2=O)O1` (stereo not drawn)?
D1 antagonist: -17; TRHR agonist: 1; D1 agonist: 4; D1 potentiator: 1; TRHR enhancer: -6

How did CCNC(=O)NC(=O)C(C)OC(=O)c1c(C)nn(Cc2ccccc2)c1Cl (stereo not drawn) do in these assays?
D1 antagonist: 6; TRHR agonist: 0; D1 agonist: 2; D1 potentiator: -1; TRHR enhancer: 9

What do the screens show for `CC1CCC(C(C)C)C(OC(=O)Cn2c(COc3ccccc3)[n+](C)c3ccccc32)C1` (stereo not drawn)?
D1 antagonist: 22; TRHR agonist: 0; D1 agonist: 41*; D1 potentiator: -6; TRHR enhancer: 8

What do the screens show for `Cc1ccc(C(=O)N[C@@H](C)CN2C3=NC[C@@H](Cc4ccccc4)N3C[C@H]2Cc2ccc(O)cc2)cc1Br`?
D1 antagonist: -44*; TRHR agonist: 0; D1 agonist: -1; D1 potentiator: -6; TRHR enhancer: 11

How did O=C1NC(=S)N(Cc2ccco2)C(=O)/C1=C\c1cccs1 do in these assays?
D1 antagonist: 8; TRHR agonist: 2; D1 agonist: 5; D1 potentiator: 1; TRHR enhancer: 51*

How did Clc1ccc2c(c1)C(OC1CN3CCC1CC3)c1ccccc1CS2 (stereo not drawn) do in these assays?
D1 antagonist: -50*; TRHR agonist: 1; D1 agonist: 35*; D1 potentiator: -8; TRHR enhancer: 7

What do the screens show for `CC(=O)c1cccc(OCC(=O)N2CCN(CC(=O)Nc3cccc(F)c3)CC2)c1`?
D1 antagonist: -4; TRHR agonist: 0; D1 agonist: 1; D1 potentiator: 0; TRHR enhancer: -4
